Each structure is given as a SMILES string. The campaign covered roughly 310,000 compounds. About 1,200 (0.39%) were called active. Not all results are given here. Results with a measured potency or affinity are listed apart. Values without a mark were called inactive. No rule for the calls is given here.

The assay deals with Large T antigen (Simian virus 40) (UniProt P03070). Put plainly: TAg ATPase/helicase activity blockers – biochemical (AID 1903). The settings on record: SV40 large T antigen ATPase/helicase inhibition assay; at 20 µM; hits give high values.
Large T antigen (Simian virus 40), sequence (P03070 whole entry, looked up): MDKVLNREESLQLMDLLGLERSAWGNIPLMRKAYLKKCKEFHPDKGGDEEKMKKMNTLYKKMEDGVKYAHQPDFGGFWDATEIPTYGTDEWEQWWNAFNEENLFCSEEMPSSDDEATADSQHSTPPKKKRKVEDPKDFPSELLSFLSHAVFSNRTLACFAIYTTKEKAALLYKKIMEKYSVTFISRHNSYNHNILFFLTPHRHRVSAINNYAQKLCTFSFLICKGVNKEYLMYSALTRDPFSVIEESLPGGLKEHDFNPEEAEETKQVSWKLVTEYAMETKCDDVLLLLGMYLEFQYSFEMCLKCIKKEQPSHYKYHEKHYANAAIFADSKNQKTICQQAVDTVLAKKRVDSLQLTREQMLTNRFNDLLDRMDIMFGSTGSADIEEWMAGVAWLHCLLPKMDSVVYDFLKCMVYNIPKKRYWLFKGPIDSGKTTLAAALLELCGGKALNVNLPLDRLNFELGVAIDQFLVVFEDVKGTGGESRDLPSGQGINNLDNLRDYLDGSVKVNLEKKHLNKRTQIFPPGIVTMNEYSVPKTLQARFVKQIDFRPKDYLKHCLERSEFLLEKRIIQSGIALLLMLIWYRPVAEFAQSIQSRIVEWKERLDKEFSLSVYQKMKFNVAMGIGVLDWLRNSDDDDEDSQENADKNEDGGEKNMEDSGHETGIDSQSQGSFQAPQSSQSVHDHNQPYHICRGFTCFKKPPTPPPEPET
Usually inhibition stands for the drop in the measured response relative to a control, in per cent. `Cn1c(CNC(=O)C(Cc2ccccc2)NC(=O)c2cccc(F)c2)cc(=O)n(C)c1=O` (centres undefined): the inhibition is -0.65%. In the case of `O=C(NNC(=O)c1ccc[nH]1)c1cc(Cl)cc(Cl)c1`, the inhibition is 10.3%. Regarding `COc1ccccc1C(=O)NNC(=O)c1ccc(NS(=O)(=O)c2cccs2)cc1`, the inhibition was 16.7%. Take `O=S(=O)(c1ccccc1)N1CCN(Cc2ccc(Cl)cc2)CC1`: the inhibition was 10.3%. To `O=C1CCCC/C1=C/Nc1cccc(C(F)(F)F)c1` belongs 18.4%; to `CC1SCC(NC(=O)c2ccccc2Cl)CS1` (centres undefined), 8.46%. To `CC(=O)OCCN1C(=O)c2cccc3cc([N+](=O)[O-])cc(c23)C1=O` belongs 14.1%; to `Cc1ccc(-c2[nH]ncc2C(=O)c2ccc(Br)cc2)c(O)c1`, 7.57%; to `CCCN1C(=O)C(NC(=O)c2ccncc2)(C(F)(F)F)C2=C1CC(C)(C)CC2=O` (centres undefined), -1.41%. To `Cc1ccc(/C=C/c2onc(C)c2S(=O)(=O)N2CCC(C(=O)NC(C)(C)C)CC2)cc1` belongs 2.7%; to `CC(C)C(=O)Nc1ccc(-c2csc(-c3ccccc3)n2)cc1`, 1.63%.

Turning to `CC(C)C(=O)Nc1cccc(-c2csc(-c3ccccc3)n2)c1`, the inhibition was -59.4%. To `CCOC(=O)Cc1csc(NC(=O)/C=C/c2cccc(Br)c2)n1` belongs -3.33%; to `COc1cc(C(=O)Nn2c(C)nc3ccccc3c2=O)cc(OC)c1OC`, 7.45%. For the compound `Cc1ccc(/C=C2\C(=N)N3N=C(CC(=O)N4CCCCC4)SC3=NC2=O)cc1`, the inhibition was 26.9%.

In the case of `CC(C)c1ccc(/C=C2\C(=N)N3N=C(CC(=O)N4CCCCC4)SC3=NC2=O)cc1`, the inhibition was 36.9%. For `C=CCOc1ccc(/C=C2/C(=N)N3N=C(CC(=O)N4CCCC4)SC3=NC2=O)cc1OC`, the inhibition is 11.3%. With `CSc1ccc(/C=C2/C(=N)N3N=C(CC(=O)N4CCCC4)SC3=NC2=O)cc1`, the inhibition is 12.1%.

As for `COc1ccc(/C=C2/C(=N)N3N=C(CC(=O)N4CCCC4)SC3=NC2=O)cc1OC`, the inhibition was 14.2%. For the compound `CSc1ccc(/C=C2\C(=N)N3N=C(CC(=O)N4CCCCC4)SC3=NC2=O)cc1`, the inhibition was 26.3%. As for `Cc1ccc(/C=C2/C(=N)N3N=C(CC(=O)N4CCCC4)SC3=NC2=O)cc1`, the figure is 30.2%; as for `CCc1ccc(/C=C2\C(=N)N3N=C(CC(=O)N4CCCCC4)SC3=NC2=O)cc1`, 10.1%; as for `COc1cc([N+](=O)[O-])ccc1NC(=O)CCCOc1cc(C)ccc1C`, 8.46%.

Consider `CCOC(=O)c1nn(-c2ccc(Cl)cc2)c2nc(Nc3ccccc3)cc(=O)n12`, for which the inhibition was 5.22%.

(Values after PubChem BioAssay AID1903 (Southern Research Specialized Biocontainment Screening …, 2009).)
